Reference: the supplement of paper PMC10849652
Targets with a hit are over-represented here; the source holds about 8,800 in all. About 0.5% of all pairs of compound and target were hits. Values without a mark were called inactive.

compound: CC1=C2C(=CC=C1)N=C(N(C2=O)C3=CC=CC=C3C)CN4C=NC5=C(N=CN=C54)N; assay: log2 fold change, soluble protein after heating vs DMSO (PISA); higher = thermal stabilisation; K562 lysate, 10 uM; active = over 0.2 and 3.5 SD of the protein, either way, in both replicates (recomputed)
Procedure, shortened: (§1)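 The values are log-two fold changes in thermal stability compared with solvent controls and come from duplicates. They were obtained by TMTpro 16plex LC-MS/MS, with channel sums equalised, on the supernatant after 21,000xg for 90 min. That supernatant came from crude K562 extract at 1 mg/mL protein treated with 10 μM compound for 30 min, heated for 3 min across 48°C-58°C, pooled and brought to 0.5% NP-40 at 4°C.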

Sequence of UniProt P15260 (P15260 whole entry, looked up): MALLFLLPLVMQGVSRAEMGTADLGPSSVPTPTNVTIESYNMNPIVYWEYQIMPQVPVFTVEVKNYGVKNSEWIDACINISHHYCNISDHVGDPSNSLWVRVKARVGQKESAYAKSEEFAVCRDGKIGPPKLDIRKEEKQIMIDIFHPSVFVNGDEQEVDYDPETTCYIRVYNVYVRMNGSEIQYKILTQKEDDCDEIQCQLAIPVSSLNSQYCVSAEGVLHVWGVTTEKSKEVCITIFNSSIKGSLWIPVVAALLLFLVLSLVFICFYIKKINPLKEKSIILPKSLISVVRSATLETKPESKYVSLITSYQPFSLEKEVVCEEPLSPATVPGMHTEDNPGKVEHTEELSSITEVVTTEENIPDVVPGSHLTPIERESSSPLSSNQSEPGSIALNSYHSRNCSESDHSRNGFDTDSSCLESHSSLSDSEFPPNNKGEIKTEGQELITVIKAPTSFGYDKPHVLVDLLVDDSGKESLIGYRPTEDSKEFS
Sequence of UniProt O00425 (O00425 whole entry, looked up): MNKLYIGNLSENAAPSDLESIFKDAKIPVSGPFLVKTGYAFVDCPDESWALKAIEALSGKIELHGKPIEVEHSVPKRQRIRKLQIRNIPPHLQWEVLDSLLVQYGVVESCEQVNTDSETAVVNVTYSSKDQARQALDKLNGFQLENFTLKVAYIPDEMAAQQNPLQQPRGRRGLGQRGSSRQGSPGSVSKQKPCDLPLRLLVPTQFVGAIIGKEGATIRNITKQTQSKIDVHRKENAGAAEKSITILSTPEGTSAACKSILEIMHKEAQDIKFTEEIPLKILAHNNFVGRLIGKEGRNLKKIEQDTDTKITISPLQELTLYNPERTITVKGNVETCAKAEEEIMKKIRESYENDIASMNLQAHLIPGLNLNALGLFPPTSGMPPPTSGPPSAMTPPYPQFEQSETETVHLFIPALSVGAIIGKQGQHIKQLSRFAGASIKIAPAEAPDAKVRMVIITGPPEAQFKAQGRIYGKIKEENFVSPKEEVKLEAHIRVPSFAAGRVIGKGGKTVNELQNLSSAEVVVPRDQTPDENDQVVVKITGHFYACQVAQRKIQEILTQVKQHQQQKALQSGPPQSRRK
Sequence of UniProt P82970 (P82970 whole entry, looked up): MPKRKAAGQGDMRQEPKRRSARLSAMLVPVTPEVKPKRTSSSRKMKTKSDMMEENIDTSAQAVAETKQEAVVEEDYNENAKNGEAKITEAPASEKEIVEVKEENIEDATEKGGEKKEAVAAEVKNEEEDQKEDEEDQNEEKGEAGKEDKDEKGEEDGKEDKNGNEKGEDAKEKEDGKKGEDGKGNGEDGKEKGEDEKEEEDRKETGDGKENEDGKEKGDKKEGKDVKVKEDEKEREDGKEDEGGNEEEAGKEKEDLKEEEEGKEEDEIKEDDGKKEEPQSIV
Sequence of UniProt O15379 (O15379 whole entry, looked up): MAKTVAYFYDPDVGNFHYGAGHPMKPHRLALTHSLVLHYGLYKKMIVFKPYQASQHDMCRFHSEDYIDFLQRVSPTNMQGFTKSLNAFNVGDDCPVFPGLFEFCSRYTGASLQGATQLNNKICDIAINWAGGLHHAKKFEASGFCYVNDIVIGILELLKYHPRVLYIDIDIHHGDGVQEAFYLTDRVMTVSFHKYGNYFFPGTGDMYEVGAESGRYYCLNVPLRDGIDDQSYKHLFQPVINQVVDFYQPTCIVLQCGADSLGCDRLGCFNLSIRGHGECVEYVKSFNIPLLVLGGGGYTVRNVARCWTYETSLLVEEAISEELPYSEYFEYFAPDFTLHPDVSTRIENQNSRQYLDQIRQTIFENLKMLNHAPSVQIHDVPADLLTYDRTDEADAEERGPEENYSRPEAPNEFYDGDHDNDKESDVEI
Sequence of UniProt Q9Y5Q9 (Q9Y5Q9 whole entry, looked up): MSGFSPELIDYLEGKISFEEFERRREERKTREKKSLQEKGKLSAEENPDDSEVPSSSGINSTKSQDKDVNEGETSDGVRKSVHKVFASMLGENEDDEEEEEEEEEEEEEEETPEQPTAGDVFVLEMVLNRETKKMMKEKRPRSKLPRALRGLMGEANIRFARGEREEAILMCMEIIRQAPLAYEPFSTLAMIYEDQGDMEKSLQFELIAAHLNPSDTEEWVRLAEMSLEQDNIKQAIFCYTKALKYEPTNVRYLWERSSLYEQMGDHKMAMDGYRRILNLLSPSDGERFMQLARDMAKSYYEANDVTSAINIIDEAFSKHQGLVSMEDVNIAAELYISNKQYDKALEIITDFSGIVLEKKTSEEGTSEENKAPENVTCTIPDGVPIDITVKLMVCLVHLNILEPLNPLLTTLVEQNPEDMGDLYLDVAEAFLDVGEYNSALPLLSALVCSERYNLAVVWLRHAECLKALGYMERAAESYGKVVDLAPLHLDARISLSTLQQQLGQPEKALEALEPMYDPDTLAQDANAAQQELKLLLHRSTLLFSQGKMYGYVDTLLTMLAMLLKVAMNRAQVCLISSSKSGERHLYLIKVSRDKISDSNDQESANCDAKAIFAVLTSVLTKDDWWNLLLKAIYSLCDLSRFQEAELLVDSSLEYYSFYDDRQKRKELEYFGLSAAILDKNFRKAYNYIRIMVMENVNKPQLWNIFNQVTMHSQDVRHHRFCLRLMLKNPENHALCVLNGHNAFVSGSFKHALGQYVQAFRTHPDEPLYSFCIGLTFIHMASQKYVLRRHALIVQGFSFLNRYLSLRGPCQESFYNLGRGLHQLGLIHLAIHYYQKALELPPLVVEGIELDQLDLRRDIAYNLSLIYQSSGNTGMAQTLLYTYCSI
Sequence of UniProt Q01581 (Q01581 whole entry, looked up): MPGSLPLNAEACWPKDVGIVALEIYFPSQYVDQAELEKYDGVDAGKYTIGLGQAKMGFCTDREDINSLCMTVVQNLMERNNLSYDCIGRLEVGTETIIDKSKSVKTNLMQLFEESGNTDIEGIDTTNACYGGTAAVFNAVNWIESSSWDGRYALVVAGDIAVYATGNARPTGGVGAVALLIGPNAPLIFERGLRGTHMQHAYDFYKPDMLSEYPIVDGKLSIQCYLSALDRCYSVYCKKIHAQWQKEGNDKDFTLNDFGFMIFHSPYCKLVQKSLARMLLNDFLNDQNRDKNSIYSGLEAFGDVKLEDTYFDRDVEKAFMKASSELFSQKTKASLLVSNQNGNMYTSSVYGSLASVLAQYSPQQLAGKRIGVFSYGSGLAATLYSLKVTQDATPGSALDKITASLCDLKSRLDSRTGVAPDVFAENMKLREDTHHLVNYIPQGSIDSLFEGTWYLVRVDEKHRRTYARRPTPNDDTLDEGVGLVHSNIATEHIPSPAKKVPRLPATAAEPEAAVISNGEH
Sequence of UniProt Q9H0C8 (Q9H0C8 whole entry, looked up): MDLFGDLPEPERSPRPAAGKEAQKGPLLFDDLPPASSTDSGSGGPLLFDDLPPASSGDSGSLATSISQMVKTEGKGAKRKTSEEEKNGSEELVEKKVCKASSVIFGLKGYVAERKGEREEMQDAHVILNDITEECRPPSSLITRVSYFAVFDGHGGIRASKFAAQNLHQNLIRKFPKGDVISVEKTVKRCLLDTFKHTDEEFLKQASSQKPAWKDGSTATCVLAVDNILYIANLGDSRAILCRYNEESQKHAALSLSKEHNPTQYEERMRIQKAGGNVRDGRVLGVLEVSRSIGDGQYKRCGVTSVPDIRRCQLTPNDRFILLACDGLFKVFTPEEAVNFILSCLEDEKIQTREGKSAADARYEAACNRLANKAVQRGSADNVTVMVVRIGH
Sequence of UniProt P17096 (P17096 whole entry, looked up): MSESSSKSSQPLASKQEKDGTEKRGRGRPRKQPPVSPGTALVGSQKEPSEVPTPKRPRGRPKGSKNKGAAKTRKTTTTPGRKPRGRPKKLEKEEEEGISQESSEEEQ
Sequence of UniProt O15357 (O15357 whole entry, looked up): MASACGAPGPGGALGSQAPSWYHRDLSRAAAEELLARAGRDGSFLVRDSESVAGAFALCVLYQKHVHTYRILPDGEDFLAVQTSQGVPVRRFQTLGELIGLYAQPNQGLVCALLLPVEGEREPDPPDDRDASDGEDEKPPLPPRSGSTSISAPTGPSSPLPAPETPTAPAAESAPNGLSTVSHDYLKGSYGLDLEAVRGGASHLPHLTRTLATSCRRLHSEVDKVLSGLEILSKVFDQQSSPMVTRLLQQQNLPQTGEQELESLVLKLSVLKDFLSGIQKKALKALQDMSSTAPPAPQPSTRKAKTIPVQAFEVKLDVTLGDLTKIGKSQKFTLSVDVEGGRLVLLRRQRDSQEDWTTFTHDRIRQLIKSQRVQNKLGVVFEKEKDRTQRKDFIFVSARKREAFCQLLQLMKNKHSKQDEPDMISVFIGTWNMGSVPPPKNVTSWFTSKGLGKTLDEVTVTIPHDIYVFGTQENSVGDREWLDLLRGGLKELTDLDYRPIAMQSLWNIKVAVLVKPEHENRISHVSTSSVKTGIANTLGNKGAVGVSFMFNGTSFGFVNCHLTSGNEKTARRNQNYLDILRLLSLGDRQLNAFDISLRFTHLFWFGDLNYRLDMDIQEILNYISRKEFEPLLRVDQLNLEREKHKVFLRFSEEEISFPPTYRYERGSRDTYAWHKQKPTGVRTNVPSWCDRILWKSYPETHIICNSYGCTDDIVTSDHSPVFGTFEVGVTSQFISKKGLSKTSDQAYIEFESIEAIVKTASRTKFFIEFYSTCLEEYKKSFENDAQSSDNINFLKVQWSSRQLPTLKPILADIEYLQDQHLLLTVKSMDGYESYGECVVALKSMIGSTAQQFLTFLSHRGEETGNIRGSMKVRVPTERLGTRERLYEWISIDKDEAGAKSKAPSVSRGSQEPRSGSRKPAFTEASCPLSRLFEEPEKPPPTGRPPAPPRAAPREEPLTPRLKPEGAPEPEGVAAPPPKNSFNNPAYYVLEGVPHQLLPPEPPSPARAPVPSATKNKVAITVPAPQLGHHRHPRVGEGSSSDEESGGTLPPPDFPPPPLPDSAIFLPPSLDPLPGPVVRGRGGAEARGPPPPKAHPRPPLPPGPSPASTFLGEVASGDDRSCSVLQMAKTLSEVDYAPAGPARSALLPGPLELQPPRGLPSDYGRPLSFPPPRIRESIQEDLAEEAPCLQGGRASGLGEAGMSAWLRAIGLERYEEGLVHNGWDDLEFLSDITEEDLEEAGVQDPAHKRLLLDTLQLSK

Row | Target | log2 fold change
1 | HNRNPM (UniProt M0QZM1) | -0.01
2 | GNB1 (UniProt P62873) | -0.038
3 | HTT (UniProt P42858) | 0.064
4 | HEATR6 (UniProt Q6AI08) | 0.05
5 | GTF3C3 (UniProt Q9Y5Q9) | 0.03
6 | GLYR1 (UniProt Q49A26) | -0.128
7 | IMPDH1 isoform 6 (UniProt P20839) | -0.009
8 | HNRNPL (UniProt P14866) | 0.04
9 | HNRNPD isoform 2 (UniProt Q14103) | -0.01

compound: Cc1sc2c(c1C)C(c1ccc(Cl)cc1)=N[C@@H](CC(=O)OC(C)(C)C)c1nnc(C)n1-2; assay: as above
Procedure, shortened: as §1

Row | Target | log2 fold change
10 | HK2 (UniProt P52789) | 0.019
11 | IGF2BP3 (UniProt O00425) | 0.035
12 | INPPL1 (UniProt O15357) | 0.012
13 | HMGB2 (UniProt P26583) | 0.036
14 | ILRUN (UniProt Q9H6K1) | 0.009
15 | HMGA1 (UniProt P17096) | -0.031
16 | HDAC3 (UniProt O15379) | 0.044
17 | HAUS3 (UniProt Q68CZ6) | -0.032
18 | HDLBP, A0A024R4E5 | -0.018
19 | IFNGR1 (UniProt P15260) | -0.299
20 | ILKAP (UniProt Q9H0C8) | 0.013
21 | HMGCS1 (UniProt Q01581) | 0.003
22 | HMGN5 (UniProt P82970) | -0.026
23 | GOLGA1 (UniProt Q92805) | -0.057
